This note sets out measurements from ChEMBL document CHEMBL3988442, “University of Dundee, Small-Polar-MMV Screening Library” (2021).

For some of these results: Potency and affinity values are given separately.

Holding throughout (design): scale not given: direction of the effect not stated beside the values
Assay [1] deals with Protein translocase subunit SecA (Escherichia coli (strain K12)) (UniProt P10408). In words: Assay to Identify E. coli SecA ATPase Inhibitors. The assay is classed as functional. The following applies: 30 µM.
Assay [2] has as its target T1, Ubiquitin-activating enzyme e1, putative (Leishmania donovani (strain BPK282A1)) (UniProt E9BSI1).
T1 sequence (whole entry): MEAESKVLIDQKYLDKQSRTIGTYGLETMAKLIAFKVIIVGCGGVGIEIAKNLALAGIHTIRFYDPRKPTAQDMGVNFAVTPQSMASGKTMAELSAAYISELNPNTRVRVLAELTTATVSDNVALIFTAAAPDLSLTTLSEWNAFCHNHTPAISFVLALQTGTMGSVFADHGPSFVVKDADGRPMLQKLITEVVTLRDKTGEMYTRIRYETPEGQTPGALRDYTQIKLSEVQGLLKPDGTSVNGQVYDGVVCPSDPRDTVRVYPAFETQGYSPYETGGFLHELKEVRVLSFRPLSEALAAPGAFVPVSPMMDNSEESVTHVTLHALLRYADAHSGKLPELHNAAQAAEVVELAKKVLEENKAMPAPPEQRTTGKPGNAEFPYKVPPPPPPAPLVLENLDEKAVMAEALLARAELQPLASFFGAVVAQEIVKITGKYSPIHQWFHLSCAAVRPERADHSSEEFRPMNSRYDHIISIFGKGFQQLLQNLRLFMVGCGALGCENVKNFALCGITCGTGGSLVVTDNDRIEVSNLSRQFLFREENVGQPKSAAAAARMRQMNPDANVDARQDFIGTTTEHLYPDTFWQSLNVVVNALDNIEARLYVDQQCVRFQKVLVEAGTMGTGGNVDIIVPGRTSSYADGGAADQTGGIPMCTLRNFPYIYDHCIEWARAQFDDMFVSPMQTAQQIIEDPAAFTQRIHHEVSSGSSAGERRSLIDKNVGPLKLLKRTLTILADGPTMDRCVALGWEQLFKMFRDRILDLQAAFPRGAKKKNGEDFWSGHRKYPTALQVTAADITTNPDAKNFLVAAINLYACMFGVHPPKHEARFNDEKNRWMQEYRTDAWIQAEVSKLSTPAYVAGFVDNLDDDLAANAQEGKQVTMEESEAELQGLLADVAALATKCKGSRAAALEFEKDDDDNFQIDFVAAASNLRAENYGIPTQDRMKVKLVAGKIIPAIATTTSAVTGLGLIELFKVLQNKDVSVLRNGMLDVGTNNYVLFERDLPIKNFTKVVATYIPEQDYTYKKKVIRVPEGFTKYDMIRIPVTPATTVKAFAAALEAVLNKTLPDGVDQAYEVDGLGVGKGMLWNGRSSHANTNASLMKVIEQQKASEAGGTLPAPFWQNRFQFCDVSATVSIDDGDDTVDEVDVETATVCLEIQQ
In words: Leishmania donovani Ubiquitin Activating Enzyme (LdE1). The assay is classed as functional. The following applies: 30 µM.

Assay [3] concerns the target AMP-activated protein kinase, AMPK (Homo sapiens) (UniProt P54646+O43741+P54619+Q9UGJ0+Q9Y478+Q13131+Q9UGI9). In words: AMP-dependent Kinase enzyme assay. An in vitro enzyme assay that detects ADP turnover that is directly proportional to AMPK activity. This uses naive AMPK that is activated during the assay with MK-8722. Format: functional. Particulars: 30 µM.
In assay [4] the target is Sialic acid-binding Ig-like lectin 9 (Homo sapiens) (UniProt Q9Y336). As to the kind of experiment: Hs-Siglec9 ALPHAscreen SOP 20170721. Particulars: 10 µM. (Alpha assays give light when donor and acceptor beads are brought close together.)
The next assay deals with Trypanosoma cruzi. In words: Trypanosoma cruzi phosphomannomutase and mannose-1-phosphate guanylyltransferase assay. Format: functional. The following applies: 10 µM.
The target of assay [5] is T2, Arginase-2, mitochondrial (Homo sapiens) (UniProt P78540).
T2 sequence (whole entry): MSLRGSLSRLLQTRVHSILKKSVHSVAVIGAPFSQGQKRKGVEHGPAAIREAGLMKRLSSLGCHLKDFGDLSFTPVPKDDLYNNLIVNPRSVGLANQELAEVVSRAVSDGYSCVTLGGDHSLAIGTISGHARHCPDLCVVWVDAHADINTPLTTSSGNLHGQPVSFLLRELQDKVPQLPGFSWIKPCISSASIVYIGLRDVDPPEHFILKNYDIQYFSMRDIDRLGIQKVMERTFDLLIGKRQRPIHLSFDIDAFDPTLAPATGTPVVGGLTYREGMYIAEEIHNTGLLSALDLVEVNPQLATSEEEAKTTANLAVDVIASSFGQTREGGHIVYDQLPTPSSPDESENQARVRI
In words: in vitro enzyme assay to detect the production of urea directly proportional to the activity of Arginase II. Further: in the data most compounds retested in dose-response had high values. Format: functional. Particulars: 33.3 µM.

For assay [6], the target named is T3, Proteasome subunit beta (Trypanosoma cruzi) (UniProt O96673).
T3 sequence (whole entry): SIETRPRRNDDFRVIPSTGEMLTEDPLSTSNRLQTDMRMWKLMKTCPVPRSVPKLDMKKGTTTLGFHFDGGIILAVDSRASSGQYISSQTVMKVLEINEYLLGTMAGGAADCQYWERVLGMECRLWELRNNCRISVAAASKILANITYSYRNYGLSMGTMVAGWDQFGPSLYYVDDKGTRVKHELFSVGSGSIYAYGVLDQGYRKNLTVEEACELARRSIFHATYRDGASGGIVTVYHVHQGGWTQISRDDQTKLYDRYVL
As to the kind of experiment: Trypanosoma cruzi proteasome chymotrypsin-like activity (TcProtChymo) assay. Further: in the data most compounds retested in dose-response had high values. Format: functional. The following applies: 9.37 µM.

A further assay is filed under the species Homo sapiens. As to the kind of experiment: To identify inhibition of the IFN signalling (Jak-Stat) pathway via expression of an eGFP reporter gene under the control of an IFN-stimulated response element (ISRE) containing MxA promoter. The assay is classed as functional. Particulars: 30 µM. For orientation: A reporter such as luciferase makes a cellular process visible.

For assay [7], the target named is T4, Tyrosyl-tRNA synthetase, putative (Trypanosoma cruzi (strain CL Brener)) (UniProt Q4DSP6).
T4 sequence (whole entry): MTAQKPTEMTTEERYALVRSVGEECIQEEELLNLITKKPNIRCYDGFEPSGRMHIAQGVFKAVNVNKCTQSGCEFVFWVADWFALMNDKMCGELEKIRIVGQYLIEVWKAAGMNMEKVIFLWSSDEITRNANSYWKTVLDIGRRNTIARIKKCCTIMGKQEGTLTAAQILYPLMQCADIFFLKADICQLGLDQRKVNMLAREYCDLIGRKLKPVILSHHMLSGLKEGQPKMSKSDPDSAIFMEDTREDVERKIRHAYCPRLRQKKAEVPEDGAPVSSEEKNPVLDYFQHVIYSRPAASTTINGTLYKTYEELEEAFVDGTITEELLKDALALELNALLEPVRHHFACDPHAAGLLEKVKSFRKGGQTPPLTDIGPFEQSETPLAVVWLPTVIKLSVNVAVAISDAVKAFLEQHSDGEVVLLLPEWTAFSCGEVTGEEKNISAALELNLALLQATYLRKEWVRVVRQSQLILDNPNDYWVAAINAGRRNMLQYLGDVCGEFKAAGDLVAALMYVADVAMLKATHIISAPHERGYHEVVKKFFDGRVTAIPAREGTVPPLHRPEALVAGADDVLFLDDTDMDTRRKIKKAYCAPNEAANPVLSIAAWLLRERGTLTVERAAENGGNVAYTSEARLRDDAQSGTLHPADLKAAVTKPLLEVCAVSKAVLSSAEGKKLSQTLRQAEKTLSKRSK
As to the kind of experiment: Trypanosoma cruzi tyrosyl tRNA synthetase (TcYRS) _High Tyrosine SOP. Further: in the data most compounds retested in dose-response had high values. Format: functional. The following applies: 30 µM.

Assay [8] concerns the target T4, Tyrosyl-tRNA synthetase, putative (Trypanosoma cruzi (strain CL Brener)). In words: Trypanosoma cruzi tyrosyl tRNA synthetase (TcYRS) SOP. Particulars: 30 µM. The assay is classed as functional.
For assay [9], the target named is Chromo domain-containing protein 1 (Saccharomyces cerevisiae (strain ATCC 204508 / S288c) (Baker's yeast)) (UniProt P32657). As to the kind of experiment: ScCHD-1 Enzyme Inhibition Assay. Further: in the data most compounds retested in dose-response had high values. Format: functional. Particulars: 30 µM.
Sequence of Chromo domain-containing protein 1 (Saccharomyces cerevisiae (strain ATCC 204508 / S288c) (Baker's yeast)) (P32657 whole entry, the tested form may be a part): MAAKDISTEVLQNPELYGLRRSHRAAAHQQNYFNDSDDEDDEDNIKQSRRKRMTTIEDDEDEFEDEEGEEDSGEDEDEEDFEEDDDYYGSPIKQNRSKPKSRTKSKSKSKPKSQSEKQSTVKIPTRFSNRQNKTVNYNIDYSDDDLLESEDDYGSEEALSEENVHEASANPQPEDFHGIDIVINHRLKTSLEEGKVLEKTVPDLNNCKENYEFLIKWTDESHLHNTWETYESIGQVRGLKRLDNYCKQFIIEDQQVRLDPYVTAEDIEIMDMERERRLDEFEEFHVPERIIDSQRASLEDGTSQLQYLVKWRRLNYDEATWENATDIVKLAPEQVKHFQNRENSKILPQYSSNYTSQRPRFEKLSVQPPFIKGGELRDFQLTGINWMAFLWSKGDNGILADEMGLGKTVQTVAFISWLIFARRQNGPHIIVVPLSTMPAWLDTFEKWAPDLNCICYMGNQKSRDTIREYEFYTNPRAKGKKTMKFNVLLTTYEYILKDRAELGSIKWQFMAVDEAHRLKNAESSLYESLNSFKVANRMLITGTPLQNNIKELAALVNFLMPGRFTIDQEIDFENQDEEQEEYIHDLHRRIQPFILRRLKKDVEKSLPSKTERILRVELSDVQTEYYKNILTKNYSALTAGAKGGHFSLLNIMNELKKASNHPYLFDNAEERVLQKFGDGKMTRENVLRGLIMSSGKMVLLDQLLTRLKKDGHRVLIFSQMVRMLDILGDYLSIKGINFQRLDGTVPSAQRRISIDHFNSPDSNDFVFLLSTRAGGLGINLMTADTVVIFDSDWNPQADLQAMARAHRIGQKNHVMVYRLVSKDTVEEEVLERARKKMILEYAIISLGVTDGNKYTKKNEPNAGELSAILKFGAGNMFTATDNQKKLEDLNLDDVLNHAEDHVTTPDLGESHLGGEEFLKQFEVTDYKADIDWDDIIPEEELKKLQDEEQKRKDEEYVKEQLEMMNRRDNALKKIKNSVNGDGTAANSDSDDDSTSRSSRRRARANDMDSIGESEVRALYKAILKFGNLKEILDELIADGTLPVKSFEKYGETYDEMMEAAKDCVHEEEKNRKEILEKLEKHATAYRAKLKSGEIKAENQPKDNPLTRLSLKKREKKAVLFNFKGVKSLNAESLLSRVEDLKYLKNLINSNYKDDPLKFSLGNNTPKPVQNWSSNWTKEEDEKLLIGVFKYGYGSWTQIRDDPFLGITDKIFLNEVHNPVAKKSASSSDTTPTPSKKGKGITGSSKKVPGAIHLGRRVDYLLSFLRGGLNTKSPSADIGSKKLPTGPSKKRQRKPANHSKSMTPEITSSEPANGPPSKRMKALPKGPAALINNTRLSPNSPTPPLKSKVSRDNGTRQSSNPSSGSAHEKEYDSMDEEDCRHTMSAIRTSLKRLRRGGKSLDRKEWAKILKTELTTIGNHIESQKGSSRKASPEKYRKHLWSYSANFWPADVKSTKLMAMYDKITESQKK

Sequence of Protein translocase subunit SecA (Escherichia coli (strain K12)) (P10408 whole entry): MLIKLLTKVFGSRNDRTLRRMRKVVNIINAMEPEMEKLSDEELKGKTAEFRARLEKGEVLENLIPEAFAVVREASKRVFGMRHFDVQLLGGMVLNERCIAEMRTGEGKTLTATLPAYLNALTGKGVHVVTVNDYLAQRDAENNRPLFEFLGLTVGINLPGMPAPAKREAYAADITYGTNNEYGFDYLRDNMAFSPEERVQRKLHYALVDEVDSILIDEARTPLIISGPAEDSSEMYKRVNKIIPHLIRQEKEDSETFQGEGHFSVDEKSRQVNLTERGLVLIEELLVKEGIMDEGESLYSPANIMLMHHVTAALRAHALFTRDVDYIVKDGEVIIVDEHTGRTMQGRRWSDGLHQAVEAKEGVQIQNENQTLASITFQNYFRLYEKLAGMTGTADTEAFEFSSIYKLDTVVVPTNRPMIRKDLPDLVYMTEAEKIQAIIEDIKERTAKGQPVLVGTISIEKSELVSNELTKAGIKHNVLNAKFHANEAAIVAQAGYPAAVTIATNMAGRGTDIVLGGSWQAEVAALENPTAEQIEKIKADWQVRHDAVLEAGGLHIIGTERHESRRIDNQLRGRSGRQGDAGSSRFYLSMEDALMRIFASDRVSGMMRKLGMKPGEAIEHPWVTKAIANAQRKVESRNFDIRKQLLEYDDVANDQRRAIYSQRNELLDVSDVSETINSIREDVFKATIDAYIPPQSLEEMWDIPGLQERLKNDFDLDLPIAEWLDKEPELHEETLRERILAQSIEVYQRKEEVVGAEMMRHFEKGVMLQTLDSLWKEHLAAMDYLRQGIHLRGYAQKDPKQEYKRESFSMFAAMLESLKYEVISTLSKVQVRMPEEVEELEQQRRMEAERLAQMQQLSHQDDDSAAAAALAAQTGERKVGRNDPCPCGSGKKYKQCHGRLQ
Sequence of Sialic acid-binding Ig-like lectin 9 (Homo sapiens) (Q9Y336 whole entry): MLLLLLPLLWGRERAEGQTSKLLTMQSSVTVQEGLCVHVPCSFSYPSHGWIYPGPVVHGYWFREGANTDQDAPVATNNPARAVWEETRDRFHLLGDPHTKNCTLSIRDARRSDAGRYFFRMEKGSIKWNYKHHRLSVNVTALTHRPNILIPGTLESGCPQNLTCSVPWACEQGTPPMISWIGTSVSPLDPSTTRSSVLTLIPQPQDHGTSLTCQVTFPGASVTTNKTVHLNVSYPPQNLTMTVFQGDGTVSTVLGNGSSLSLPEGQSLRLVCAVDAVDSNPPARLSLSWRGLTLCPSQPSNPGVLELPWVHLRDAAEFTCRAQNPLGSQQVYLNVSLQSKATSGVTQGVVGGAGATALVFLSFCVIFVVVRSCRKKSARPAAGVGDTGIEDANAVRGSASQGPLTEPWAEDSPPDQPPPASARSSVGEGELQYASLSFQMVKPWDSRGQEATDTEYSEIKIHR

Turning to `CC(c1nc(C2CC2)no1)N1CCN(Cc2ccccc2F)CC1` (stereo not drawn), the Percent Effect in assay [1] is -2.5%; in assay [2], 3.8%; in assay [3], 3.7%; in assay [4], 3.98%; in the assay with Trypanosoma cruzi, -0.718%; in [5], 2.8%. Further, the Percent Effect is 1.2% in assay [6]; -11.4% in the assay listed under Homo sapiens; 2.08% in assay [7]; 7.59% in assay [8]; -0.861% in [9].
`COCCN(Cc1ccoc1)C(=O)c1ccccc1Cl`: the Percent Effect in assay [1] was -4.82%; in assay [2], 0%; in assay [3], 0.957%; in assay [4], -4.22%; with Trypanosoma cruzi it was -4.24%; in assay [5] it was -1.94%. The Percent Effect in assay [6] is 0.522%; in the assay listed under Homo sapiens, 14.2%; in assay [7], 1.06%; in [8], 1.28%; in assay [9], -1.4%.
`Cc1cc(S(=O)(=O)N2CCCc3cc(F)cc(F)c32)sc1C(=O)O`: the Percent Effect was -9.52% in assay [1]; -2.67% in assay [2]; 2.83% in assay [3]; 0.801% in assay [4]; -6.33% in the assay on Trypanosoma cruzi; -2.6% in assay [5]. Besides, the Percent Effect in assay [6] was 9.59%; in the assay listed under Homo sapiens, 7.51%; in [7] it was -14.8%; in [8], -18.5%; in [9] it was -5.34%.
On to `Cc1nc(-c2ccc(Cl)s2)sc1C(=O)NCCS(N)(=O)=O`, for which the Percent Effect in assay [1] was -5.36%; in assay [2] it was 10.8%; in [3], 20%; in assay [4], 14.1%; with Trypanosoma cruzi it was -1.95%; in assay [5], 2.4%. In addition, the Percent Effect came to 9.34% in assay [6]; 6.3% in the assay listed under Homo sapiens; 5.94% in [7]; 13.4% in assay [8]; 0.478% in [9].
As to `Cc1ccc2c(ccn2CCC(=O)O)c1`, the Percent Effect in assay [1] was -4.82%; in [2], 0%; in assay [3] it was 0.269%; in assay [4], -0.473%; in the assay with Trypanosoma cruzi it was 1.07%; in assay [5] it was -0.744%. Besides, the Percent Effect in [6] is -2.83%; in the assay listed under Homo sapiens, 11.2%; in assay [7], 1.07%; in assay [8], 3.7%; in assay [9], 0.48%.
Regarding `O=C(Nc1ccccc1F)N(CCO)Cc1ccsc1`, the Percent Effect was -4.39% in assay [1]; 0% in assay [2]; 2.24% in assay [3]; 1.32% in [4]; -3.76% in the assay with Trypanosoma cruzi; -1.92% in [5]. Further, the Percent Effect is -2.51% in assay [6]; 29.1% in the assay filed under Homo sapiens; -1.47% in assay [7]; -4.88% in [8]; 10.7% in assay [9].
On to `Cc1ccc(CN(CCCn2ccnc2)Cc2c[nH]cn2)s1`, for which the Percent Effect in assay [1] was -8.11%; in assay [2], 9.46%; in assay [3], -4.5%; in assay [4], 6%; in the assay with Trypanosoma cruzi, 0%; in assay [5] it was 1.62%. Further, the Percent Effect in [6] is 11.4%; in the assay listed under Homo sapiens, 9.27%; in [7], 9.68%; in assay [8] it was 14.3%; in assay [9], -25.7%.
Consider `CC(C)(C)NC(=O)NC(=O)CNC(C)(C)c1ccc2c(c1)OCCO2`, for which the Percent Effect in assay [1] was -5.89%; in assay [2], 13.5%; in assay [3] it was -6.92%; in assay [4] it was 1.3%; with Trypanosoma cruzi, 0.472%; in assay [5], -4.01%. Besides, the Percent Effect in [6] is 6.67%; in the assay listed under Homo sapiens, 11.6%; in assay [7], 4.43%; in assay [8] it was 13.6%; in assay [9] it was -5.2%.
